Hits are enriched below; roughly 6.6% of the tested compounds scored in any of these assays.
TGFb SMAD3 inh = blocks TGF-b signaling. HepG2 CAGA-GFP TGF-b/SMAD3 reporter, GFP fluorescence, 18 h; TGF-beta stimulated, 500 pg/mL final. Potency, µM (doses to about 46.1 µM), inactives show at the top dose activity, negative = inhibition, usual class: inhibitors. 410,000 compounds, 1.2% hits. AID 588855; also: % is scaled to controls: 0 for no effect and ±100 for the full control effect; nearly all actives have a fitted effect of over 65% in size
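Inhibition of TGF-beta-driven CAGA-GFP reporter expression in HEPG2 cells is measured by cellular GFP fluorescence after 18 h stimulation with 500 pg/mL recombinant TGF-beta in 1% FBS medium at 37 degrees C.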
KB-3-1 tox = kills parental KB-3-1 adenocarcinoma cells. AID 1347075. KB-3-1 viability, CellTiter-Glo ATP luminescence, 72 h. Potency, µM (series often up to 46.1 µM), usual class: cytotoxic. 400,000 compounds, 1.4% hits; also: % is scaled to controls: 0 for no effect and ±100 for the full control effect; nearly all actives have a fitted effect of over 60% in size
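Here the drug-naive KB-3-1 line serves as comparator for MDR sub-line selectivity; cells received compound titrations, 72 h at 37 °C, then CellTiter-Glo readout.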
KB-V1 MDR tox = kills drug-selected multidrug resistant KB-V1 cells; KB-V1 MDR cells viability, CellTiter-Glo, 72 h; Potency, µM (titrated, usually from 46.1 µM), usual class: cytotoxic; 400,000 compounds, 3.4% hits; AID 1347076; also: % is scaled to controls: 0 for no effect and ±100 for the full control effect; nearly all actives have a fitted effect of over 60% in size
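Potencies derive from concentration-effect curves fitted to normalized luminescence (CellTiter-Glo) of KB-V1 cells treated for 72 h at 37 degrees C in phenol-red-free DMEM containing 10% FBS.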
HT1080NT lethal = kills 2HG-producing HT-1080-NT fibrosarcoma cells. Potency, µM (titrated, usually from 46.1 µM), for the others: at the top dose activity, negative = less viability, actives largely listed as cytotoxic. AID 686970. 360,000 compounds, 1.6% hits. HT-1080-NT fibrosarcoma viability, CellTiter-Glo ATP luminescence, 48 h;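 also: NT is the 2HG producing partner of a matched IDH1 knockdown line; 0% = DMSO-treated cells and -100% = media-only wells without cells; nearly all actives have a fitted effect of over 55% in size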
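A 48-hour cytotoxicity screen used HT-1080-NT cells plated 2 hours before compound delivery. ATP-based CellTiter-Glo luminescence measured viability, normalized to DMSO and no-cell controls.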
HT1080 IDH1KD tx = HT-1080 IDH1 knockdown cell toxicity (counter line). HT-1080 IDH1 knockdown viability, ATP luminescence, 48 h. Potency, µM (doses to about 46.1 µM), without a hit: at the top dose activity, negative = toxicity, hits mostly cytotoxic. 360,000 compounds, 2% hits. AID 686971;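 also: 0% = DMSO wells and -100% = cell-free medium wells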
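% activity derives from luminescence (CellTiter-Glo), normalised to DMSO and no-cell wells. HT-1080-IDH1KD cells, 750/well, had 48 h compound exposure at 37 °C.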
HepG2 tox = HepG2 cytotoxicity, counter-screen for TGF-b inhibitors; HepG2 CAGA-GFP viability, ATP luminescence, 18 h; Potency, µM (doses to about 46.1 µM), for the others: at the top dose activity change, negative = cytotoxicity, actives largely listed as cytotoxic; 410,000 compounds, 0.76% hits; AID 588856
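CellTiter-Glo luminescence gave cytotoxicity after 18 hours at 37 degrees C. The cells were HepG2 CAGA-GFP in 1% FBS DMEM, stimulated with 500 pg/mL TGF-beta after compound addition. %Activity was normalised to no-cell wells (complete cell-killing) and DMSO (no toxicity), and curves were fitted and classified.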
Starred values were filed as active, the others as inactive; i = inactive; ? = inconclusive; . = no result shown; ! = a repeat was not active. Calls follow the shape of the dose curve; as a rule, active = well fitted curve in the direction sought with a large enough effect; inconclusive = small, poorly fitted or top-dose-only effect, or another doubt; inactive = no such curve, though single readings can be large; an effect the other way counts as inactive or inconclusive. Potency is read from the fitted curve at half-maximal effect.

SMILES	TGFb SMAD3 inh	KB-3-1 tox	KB-V1 MDR tox	HT1080NT lethal	HT1080 IDH1KD tx	HepG2 tox
COc1cccc(OCC(O)CN2CCC(CN3C(=O)c4cccc5cccc(c45)C3=O)CC2)c1 (centres undefined)	?	i	i	18µM*	23µM*	14µM*
CC(C)(C)c1cc(CN2CCCC(O)C2)c(O)c(C(C)(C)C)c1 (centres undefined)	?	?	16µM*	?	?	-108%
Cc1cc(/C=C2\C=Cc3ccccc32)ccc1N(C)C	-2%	i	i	.	.	-78%
COc1cccc(CNCCc2c[nH]c3ccccc23)c1OCc1ccc(F)cc1	?	?	16µM*	21µM*	?	13µM*
CCSc1ncc(Cl)c(C(=O)Nc2sc3c(c2C(=O)OC)CCCC3)n1	13%	i	?	.	.	1%
O=C(c1cnc2ccc3ccccc3c2c1)c1cc(F)ccc1O	?	?	3.7µM*	16µM*	8.2µM*	-31%
CCc1cccc(NS(=O)(=O)c2ccc3c(c2)oc(=O)n3C)c1	-11%	?	4.6µM*	-9%	-6%	1%
Cc1ccc(C(=O)C=CC=Cc2ccccc2)cc1	-8%	i	i	0%	-7%	-4%
Cc1ccc(C(c2sc3nc(-c4ccco4)nn3c2O)N2CCC3(CC2)OCCO3)cc1 (centres undefined)	-1%	i	i	.	.	-3%
Cc1ccc2nc(-c3cccc(Cl)c3)c(Cc3ccccc3)n2c1	.	i	21µM*	3%	-10%	.
CCOc1ccccc1NC(=O)CSc1nnc(CC)c(CC)n1	0%	i	i	.	.	-45%
CN(C)/C=N/c1nc2ncc(-c3ccc(Cl)cc3)c(/N=C/N(C)C)n2n1	3%	?	6.5µM*	0%	-7%	-23%
CSc1ccc(CCNC(=O)c2c(C)nn(-c3ccc(F)cc3)c2-n2cccc2)cc1	?	3.3µM*	5.8µM*	.	.	-18%
C/C(=N/NC(N)=S)c1ccc(Br)s1	?	?	8.2µM*	?	?	-17%
Cn1c(NCCCN2CCOCC2)nc2c1c(=O)n(Cc1ccc(Cl)c(Cl)c1)c(=O)n2C	2%	i	15µM*	?	?	-39%
Cc1cc(C)c(NC(=O)C(C)n2nc(-c3ccc(C)c(C)c3)ccc2=O)c(C)c1 (centres undefined)	2%	i	i	.	.	3%
COc1ccc(Oc2ccc(C(F)(F)F)cc2NC(=O)c2ccc(F)cc2)cc1	7%	i	i	-16%	-15%	-6%
Cc1cccc(OCc2nnc(SCC(=O)N(C(C)C)C(C)C)n2Cc2ccco2)c1C	5%	i	10µM*	-12%	?	-42%
COc1ccc(-n2c(C)nc3cc(C(=O)NC4CCCC4)ccc32)cc1	-4%	i	i	.	.	-53%
O=C(NCCCN1CCN(c2ccccc2)CC1)c1nnc(Cc2c(F)cccc2Cl)o1	-10%	.	.	.	.	-19%
Cc1cnc(CNC(=O)c2ccc3oc(C(C)C)nc3c2)[nH]1	-9%	i	?	-3%	-2%	-29%
CCc1ccc(N2C(=O)CSC23C(=O)N(Cc2cccc(F)c2)c2ccccc23)cc1 (centres undefined)	1%	?	12µM*	.	.	-1%
N#CC1=C(N)Oc2cc(N)ccc2C1c1cccnc1 (centres undefined)	-7%	?	i	-3%	-22%	2%
COc1cccc(C(=O)NCC(c2ccc(N(C)C)cc2)N2CCOCC2)c1OC (centres undefined)	-25%	i	i	.	.	2%
Cc1cccc(NC(=O)CCNS(=O)(=O)c2ccc3c(c2)CCCC(=O)N3)c1C	-2%	i	i	.	.	-27%
SMILES	TGFb SMAD3 inh	KB-3-1 tox	KB-V1 MDR tox	HT1080NT lethal	HT1080 IDH1KD tx	HepG2 tox
Cc1cc(C(=O)NNc2c(Cl)cccc2Cl)no1	2%	i	i	-3%	7%	9%
Cc1ccccc1C(=O)Nc1ccccc1-c1nnn(CC(=O)Nc2ccc3c(c2)OCCO3)n1	-14%	?	3.7µM*	-23%	-16%	-36%
Cc1c(-c2nc(N)nc(Nc3ccccc3F)n2)oc2ccccc12	-8%	i	16µM*	-2%	-2%	-35%
CCOC(=O)N1CCN(C(=O)c2ccc3c(c2)N=C(CC)c2cc(C)ccc2S3)CC1	?	i	i	10%	-14%	-1%
C=CCn1c(SCC(=O)c2cccs2)nc2sc(C)cc2c1=O	-14%	i	7.3µM*	-18%	?	-5%
COc1cc(CNn2nnnc2N)cc(Br)c1OCC(=O)NC(C)(C)C	-20%	i	i	0%	5%	0%
COc1ccc(-c2nc(C)c(CCNC(=O)C(=O)Nc3ccccc3F)s2)cc1	2%	?	?	.	.	1%
c1ccc(-c2nc(N3CCCCCC3)c3ccccc3n2)nc1	0%	3.7µM*	?	-28%	?	7%

Screening data: PubChem, National Center for Advancing Translational Sciences (NCATS)
